Assay outcomes as filed in PubChem BioAssay.
HT1080 IDH1KD tx: qHTS for induction of synthetic lethality in tumor cells producing 2HG: qHTS for the HT-1080-IDH1KD cell line; HT-1080 IDH1 knockdown viability, ATP luminescence, 48 h; Potency, µM (highest dose often 46.1 µM), actives largely listed as cytotoxic; 360,000 compounds, 2% hits; AID 686971, 2013
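CellTiter-Glo luminescence after 48 h compound exposure at 37 degrees C of IDH1-knockdown HT-1080 cells in 5% FBS RPMI. %Activity scaled between DMSO wells and cell-free media wells, with curves fitted and assigned curve classes.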
DT40 TDP1 no CPT: qHTS for Inhibitors of human tyrosyl-DNA phosphodiesterase 1 (TDP1): qHTS in cells in absence of CPT. DT40 Tdp1-/- hTDP1 cells, no CPT, ATP luminescence, 48 h. Potency, µM (top dose mostly 46.2 µM), most hits filed as inhibitors. 420,000 compounds, 15% hits. AID 686978, 2013; further: nearly all actives have a fitted effect of over 55% in size
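A cellular qHTS used chicken DT40 cells lacking endogenous Tdp1 but carrying stably transfected human TDP1. Compounds were applied without camptothecin, and cell growth kinetics were judged by ATP-dependent luminescence after ≥48 hr.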
DT40 TDP1 CPT: qHTS for Inhibitors of human tyrosyl-DNA phosphodiesterase 1 (TDP1): qHTS in cells in presence of CPT; chicken DT40 Tdp1-/-;hTDP1 cells + 20 nM CPT, ATP luminescence, 48 h; Potency, µM (top dose mostly 46.2 µM), hits mostly inhibitors; 420,000 compounds, 12% hits; further: nearly all actives have a fitted effect of over 55% in size
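Chicken DT40 Tdp1-/- cells stably complemented with human TDP1 were seeded at 400 cells/well in medium containing 20 nM camptothecin, exposed to pin-transferred compounds, and grown at 37 °C for at least 48 hr. Viability was read as ATP luminescence.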
HT1080-NT tox: qHTS for induction of synthetic lethality in tumor cells producing 2HG: qHTS for the HT-1080-NT fibrosarcoma cell line; HT-1080-NT fibrosarcoma viability, CellTiter-Glo ATP luminescence, 48 h; Potency, µM (titrated, usually from 46.1 µM), most hits filed as cytotoxic; 360,000 compounds, 1.6% hits;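 further: NT is the 2HG producing partner of a matched IDH1 knockdown line; nearly all actives have a fitted effect of over 55% in size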
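Toxicity toward the 2HG-producing NT line was scored as %Activity, normalised to DMSO and no-cell wells, from CellTiter-Glo luminescence after 48 hours' treatment.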
IL-1B inflam inh: qHTS for Inhibitors of Inflammasome Signaling: IL-1-beta AlphaLISA Primary Screen. THP-1 LPS/ATP IL-1B secretion, AlphaLISA, 16 h; stronger effect = lower value. activity change, % at 57.5 µM. 360,000 compounds, 4.7% hits. AID 743279, 2014; in the data active means activity change below about -50%; inconclusive means mostly about -30% to -49%
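THP-1 cells pretreated 1 hr with compounds (up to 57.5 uM final), then stimulated with LPS (250 ng/mL final) plus ATP (1.25 mM final); secreted IL-1B measured by AlphaLISA after 16 hr, decreased signal indicating inhibition.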
Hits are given with their value; . = inactive; ? = inconclusive; / = no result given; [ ] = dose if it differs, or a comment. Hits are enriched below; roughly 19% of the tested compounds scored in any of these assays. Unless noted, the call rests on the fitted dose curve; in most records, active means well fitted curve in the direction sought with a large enough effect; inconclusive means small, poorly fitted or top-dose-only effect, or another doubt; inactive means no such curve, though single readings can be large; an effect the other way counts as inactive or inconclusive.

SMILES | HT1080 IDH1KD tx | DT40 TDP1 no CPT | DT40 TDP1 CPT | HT1080-NT tox | IL-1B inflam inh
CCc1cc(C(=O)N/N=C/c2ccc(O)cc2O)c2ccccc2n1 | ? | ? | 8.2µM | ? | .
COc1cc(C(=O)CCN2CCC(c3ccccc3)C2)cc(OC)c1OC (stereo unspecified) | . | 5.8µM | 4.61µM | . | -104.8
Cc1cc2nc(N)sc2cc1[N+](=O)[O-] | . | ? | . | . | ?
CCOc1cc(/C=C/c2cccc[n+]2C)ccc1O | . | . | . | . | .
CC(=O)c1cc2c(cc1NC(=O)c1ccc(C)cc1)OCCO2 | . | ? | . | . | .
CC(C)Oc1ccc(S(=O)(=O)N2CCOCC2)cc1NC(=O)CSc1nnc(C2CC2)n1C | . | . | . | . | .
Cc1cc(NC(=O)C2CCCCC2)n(-c2nc3ccccc3[nH]2)n1 | ? | 16.4µM | 23.1µM | ? | .
CCCCN(C(=O)C1=CC=CN2CCS(=O)(=O)N=C12)c1ccccc1 | . | ? | . | . | .
Cc1ccc2c(C)nc(Nc3nc(CSc4nc5ccccc5[nH]4)cc(=O)[nH]3)nc2c1 | 11.2µM | 11.6µM | 11.6µM | 17.8µM | -86.3
CCN(c1ccc(C)c(C)c1)S(=O)(=O)c1c(C)[nH]c(=O)[nH]c1=O | . | ? | . | . | .
Cc1ccc(NC(=S)NCc2ccco2)c(C)c1 | . | ? | ? | . | .
COc1ccc(NC(=O)N(C)[C@H]2C[C@H]3c4[nH]c5ccc(-c6cccc(C)c6)cc5c4CCN3C[C@H]2[C@H](C)O)cc1 | ? | 16µM | ? | 23µM | .
Cc1ccc(NC(=O)c2ccc(S(=O)(=O)N3CCCCCC3)cc2)nc1 | . | ? | . | ? | .
O=C(COc1ccccc1)N1CCN(c2ccccc2)CC1 | . | . | . | . | .
Fc1ccc(Nc2ncncc2-c2ccoc2)cc1 | / | . | . | / | /
Cc1ccc(-n2ncc(C(=O)NC3CCCCC3)c2C2CCN(C(=O)OC(C)(C)C)CC2)cc1 | / | 23µM | ? | / | /
O=C(COC(=O)c1cncc(Br)c1)NCCC1=CCCCC1 | . | . | . | . | .
CCOC(=O)N1CCN(C(=O)CN(c2ccccc2OC)S(=O)(=O)c2ccc(OC)cc2)CC1 | . | . | . | . | .
Cc1nn(C(=O)c2cccc([N+](=O)[O-])c2C)c(C)c1S(=O)(=O)N1CCOCC1 | / | . | . | / | /
O=S(=O)(CCN1CCCCC1)CCS(=O)(=O)CCN1CCCCC1 | . | . | ? | . | -71
CCCn1c(NC(=O)C2CCN(C(=O)c3ccc(F)cc3)CC2)nc2ccccc21 | . | ? | 18µM | . | .
CCN(CC(=O)NC)S(=O)(=O)c1ccc(Br)cc1 | . | . | . | . | .
CCN(CC)CCOC(c1ccccc1)c1ccc(C)cc1 (stereo unspecified) | . | ? | ? | . | ?
CC(C)(C)S(=O)(=O)/C(C#N)=N/Nc1ccc(Cl)cc1 | ? | 15µM | ? | ? | .
Cc1nnc2c3ccccc3nc(N3CCN(c4cccc(Cl)c4)CC3)n12 | / | 12µM | 13µM | / | /
SMILES | HT1080 IDH1KD tx | DT40 TDP1 no CPT | DT40 TDP1 CPT | HT1080-NT tox | IL-1B inflam inh
COc1cc2cc(C(c3nnnn3C(C)(C)C)N3CCc4ccccc43)c(=O)[nH]c2cc1OC (stereo unspecified) | . | 21µM | . | . | .
CC1CC(C)CN(C(=O)c2ccc(-c3ccc([N+](=O)[O-])cc3)o2)C1 (stereo unspecified) | . | 16µM | 16µM | . | ?
CCc1ccc(CNC(=O)c2ccc3nc(SCc4ccc(F)cc4)n(C)c3c2)cc1 | / | 20.6µM | 14.6µM | / | /
O=C(NNS(=O)(=O)c1ccc([N+](=O)[O-])cc1)c1ccc([N+](=O)[O-])cc1 | . | . | . | . | .
Cc1c(C#N)c(N)nc2c3c(sc12)NC(=O)CC3c1ccc(Cl)cc1 (stereo unspecified) | 16µM | ? | ? | 21µM | .
Cc1ccc(NC(=O)CSc2nnc(-c3ccc(Br)cc3)o2)c(C)c1 | / | . | ? | / | /
Cn1c(=N)n(CC(O)c2cccc3ccccc23)c2ccccc21 (stereo unspecified) | .[9.24 µM] | 13µM | 14.6µM | 23.1µM | ?
CN(Cc1ccccc1)Cc1nc2c(c(=O)n(C)c(=O)n2C)n1CCc1ccccc1 | . | 18µM | 13µM | . | .
CC(=O)NC(c1cccc([N+](=O)[O-])c1)c1ccc2cccnc2c1O (stereo unspecified) | ? | 1.03µM | 2.59µM | ? | .
CCc1nn(CC(=O)NCCC(C)C)c(=O)c2cc3c(OC)cccc3n12 | . | . | . | . | .
COc1ccc(CN2C(=O)C(CC(=O)NCCCCc3ccccc3)CC(C(=O)N3CCCCCC3)=C2C)cc1 (stereo unspecified) | . | 21µM | 21µM | . | /
O=C(Nc1cccnc1Cl)c1cnn2c1NC(=C1CC1)C=C2C(F)F | / | 8.9µM | ? | / | /
COc1ccccc1N1CCN(CCCNC(=O)c2cnn(-c3ccccc3)c2C2CCN(C(=O)OC(C)(C)C)CC2)CC1 | / | 16µM | 16µM | / | /
CCOC(=O)CSc1nc2sc3c(c2c(=O)n1CC)CCCC3 | / | . | . | / | /
O=C(NNS(=O)(=O)c1ccccc1)c1cnn(-c2ccccc2)c1-n1cccc1 | . | 12µM | 8.2µM | ? | .
COc1ccc(CCC(=O)NCc2ccccc2Cl)cc1OC | . | . | . | . | .
Cc1c(C(=O)NCc2ccccc2)oc2ccc(S(=O)(=O)N3CCC(C)CC3)cc12 | / | 9.2µM | 9.2µM | / | /
O=c1[nH]c2cc3c(cc2cc1C(c1nnnn1Cc1ccccc1)N1CCN2CCCC2C1)OCCO3 (stereo unspecified) | .[9.24 µM] | 18µM | ? | . | .
CCOC(=O)C1=C(C)Nc2sc(C(=O)c3ccc(F)cc3)c(N)c2C1c1ccc(C(=O)OC)cc1 (stereo unspecified) | . | 12µM | 18µM | . | .
COc1ccc(CCNC(=O)c2ccc3c(c2)CCN3S(=O)(=O)c2ccccc2)cc1OC | / | ? | 16µM | / | /
O=C(NCCCN1CCOCC1)c1ccccc1NS(=O)(=O)c1cc([N+](=O)[O-])ccc1Cl | . | . | . | . | .
Cc1cccc(NCC(=O)N/N=C\c2cccc(Oc3ccccc3)c2)c1 | . | ? | ? | . | .
NS(=O)(=O)c1ccc(N2N=C(c3ccccc3)CC2c2cccc(Cl)c2)cc1 (stereo unspecified) | ? | . | . | ? | -70
O=C(NCc1cccs1)c1ccc(CSc2nc3ccncc3n2Cc2ccccc2)cc1 | / | 18.4µM | ? | / | /
Cc1oc2ccc(O)c(CN3CCOCC3)c2c1C(=O)Nc1ccccc1 | / | . | . | / | /
O=C(O)CCc1ccc(S(=O)(=O)Nc2ccccc2N2CCCCC2)cc1 | . | ? | ? | . | .
